Results filed as inconclusive are left out. Activity calls are given as the source filed them. Unless noted, calls come from the whole dose curve; as a rule, active = well fitted curve in the direction sought with a large enough effect; inconclusive = small, poorly fitted or top-dose-only effect, or another doubt; inactive = no such curve, though single readings can be large; an effect the other way counts as inactive or inconclusive.
How the values were obtained:
[1] = qHTS Assay for Identification of Small Molecule Agonists for NFkB Signaling Pathway. (AID 624478);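 note: compounds tested together with TNF alpha at its EC50 of 10 pM; 0% is about no effect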
In short: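 ME-180 cervical carcinoma, stable NFkB-RE beta-lactamase reporter; 1000 cells/well, overnight attachment; cpd + TNF alpha 10 pM final, 5 h 37 C; LiveBLAzer 2 h RT; FRET 460/530 nm, ex 405 nm.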

[2] = Cell Proliferation Assay against the TMD8 Cell Line (AID 651645); conditions: TMD8 DLBCL cell line proliferation/viability; at 46.1 µM (top of the series);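 note: cells exposed to compound for 48 h before reading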
In short: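 500 TMD8 cells/well, RPMI + Glutamax, no phenol red, 5% FBS; cpd added immediately; 48 h, 37C, 5% CO2; CellTiter-Glo, luminescence. Controls: DMSO = 100%, bortezomib 9.2 uM final = 0%.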

[3] = Cell Proliferation Assay against the HBL1 Cell Line (AID 651646); conditions: HBL1 DLBCL cells; at 46.1 µM (top of the series);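 note: cells exposed to compound for 48 h before reading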
In short: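 500 log-phase HBL1 cells per well in phenol red-free RPMI with 5% FBS were treated with compounds for 48 h at 37 °C, 5% CO2. Viability was read by CellTiter-Glo luminescence, normalized to DMSO (100%) and 9.2 uM bortezomib final (0%).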

[4] = Cell Proliferation Assay against the TMD8 Cell Line (Caspase readout at 8 hrs) (AID 651713); note: potency is the fitted concentration of half-maximal effect
In short: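 Seed log-phase TMD8 cells, add compound by pin tool, incubate 8 h at 37C under 5% CO2, equilibrate to room temperature, add Caspase-Glo, wait 15 min, read luminescence; percent activity uses DMSO and 9.2 uM bortezomib controls.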

[5] = biological target: Tyrosine-protein kinase Yes (Homo sapiens) (UniProt P07947); assay: qHTS for small molecule inhibitors of Yes1 kinase: Primary Screen (AID 686947); note: nearly all actives have a fitted effect of over 60% in size; note: potency is the fitted concentration of half-maximal effect
Tyrosine-protein kinase Yes (Homo sapiens), sequence (P07947 whole entry, looked up): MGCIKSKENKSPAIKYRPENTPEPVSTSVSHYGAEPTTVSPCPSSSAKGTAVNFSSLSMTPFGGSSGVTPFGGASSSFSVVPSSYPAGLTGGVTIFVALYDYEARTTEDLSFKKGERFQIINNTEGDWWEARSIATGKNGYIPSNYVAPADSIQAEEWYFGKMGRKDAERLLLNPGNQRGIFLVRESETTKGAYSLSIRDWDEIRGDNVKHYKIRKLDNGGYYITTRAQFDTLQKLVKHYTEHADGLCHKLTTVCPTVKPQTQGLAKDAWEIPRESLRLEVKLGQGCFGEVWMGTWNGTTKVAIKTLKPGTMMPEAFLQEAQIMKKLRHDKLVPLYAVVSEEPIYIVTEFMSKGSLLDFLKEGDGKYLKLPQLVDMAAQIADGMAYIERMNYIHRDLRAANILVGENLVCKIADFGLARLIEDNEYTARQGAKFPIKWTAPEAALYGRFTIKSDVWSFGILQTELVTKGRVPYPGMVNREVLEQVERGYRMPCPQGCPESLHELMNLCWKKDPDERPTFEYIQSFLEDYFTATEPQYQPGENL
In short: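 Yes1 (4 nM) preincubated 20 min with compound, then 60 min room-temperature reaction with 0.1 mM ATP and 0.3 mg/mL poly(E4Y) in pH 7.5 Tris, 10 mM MgCl2. ADP measured by ADP-Glo luminescence, normalised to enzyme/no-enzyme controls.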

[6] = qHTS for small molecule inhibitors of Yes1 kinase: Counter Assay (AID 686950);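 note: no kinase present so only ADP-Glo detection of a fixed ADP amount is tested; luminescence from ADP-Glo reporting ADP in a fixed ATP and ADP mixture; 0% = DMSO wells with ATP plus ADP and -100% = ATP-only wells without ADP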
In short: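 Enzyme-free ADP-Glo interference check: compounds were preincubated 20 min in buffer, then an ATP/ADP mix (0.08 mM ATP, 0.02 mM ADP final) was added for 60 min at room temperature before two-step ADP-Glo luminescence detection.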

[7] = Cell Proliferation Assay against the TMD8 Cell Line (Caspase readout at 16 hrs) (AID 651712); note: potency is the fitted concentration of half-maximal effect
In short: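 TMD8 cells (500/well) in phenol-red-free RPMI with glutamine, 5% FBS, were exposed to compounds for 16 h at 37 °C. Caspase 3/7 activation was read by Caspase-Glo luminescence; percent activity normalised to DMSO (0%) and 9.2 uM bortezomib final (100%).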

[8] = qHTS Assay for Identification of Small Molecule Antagonists for NFkB Signaling Pathway. (AID 624479; calls by dose curve;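 note: pathway stimulated with TNF alpha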; note: potency is the fitted concentration of half-maximal effect)
[9] = qHTS for Inhibitors of Ubiquitin-specific Protease USP2a Using CHOP2 as the Reporter: K633 Counterscreen (AID 652168); note: % of control where 0% means no effect
In short: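 Cell-free interference counterscreen without USP2a: compounds pinned into enzyme-free buffer (20 mM Tris pH 8, 2 mM beta-mercaptoethanol, 0.05% Chaps), then DiUb K48-4IQF substrate added (100 nM stock); fluorescence read kinetically, Ex 525/Em 598.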

[10] = qHTS for Inhibitors of Ubiquitin-specific Protease USP2a Using CHOP2 as the Reporter: Cytotox Assay (AID 652170); conditions: HCT116 viability, CellTiter-Glo luminescence, 72 h; note: potency is the fitted concentration of half-maximal effect; nearly all actives have a fitted effect of over 70% in size
In short: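 HCT116 human colon cancer cells, 600 per well in DMEM with 10% FBS, exposed to compounds for 72 hr at 37 deg C. ATP measured by CellTiter-Glo luminescence, normalized to DMSO cells and no-cell background.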

[11] = biological target: Ubiquitin carboxyl-terminal hydrolase 2 (Homo sapiens) (UniProt O75604); assay: qHTS for Inhibitors of Ubiquitin-specific Protease USP2a Using CHOP2 as the Reporter: K484 Substrate (AID 652173); conditions: USP2 cleavage of DiUb K48 IQF substrate, fluorescence;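 note: cleavage of internally quenched K48 di-ubiquitin substrate measured as rising fluorescence over time; potency is the fitted concentration of half-maximal effect; nearly all actives have a fitted effect of over 70% in size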
Ubiquitin carboxyl-terminal hydrolase 2 (Homo sapiens), sequence (O75604 whole entry, looked up): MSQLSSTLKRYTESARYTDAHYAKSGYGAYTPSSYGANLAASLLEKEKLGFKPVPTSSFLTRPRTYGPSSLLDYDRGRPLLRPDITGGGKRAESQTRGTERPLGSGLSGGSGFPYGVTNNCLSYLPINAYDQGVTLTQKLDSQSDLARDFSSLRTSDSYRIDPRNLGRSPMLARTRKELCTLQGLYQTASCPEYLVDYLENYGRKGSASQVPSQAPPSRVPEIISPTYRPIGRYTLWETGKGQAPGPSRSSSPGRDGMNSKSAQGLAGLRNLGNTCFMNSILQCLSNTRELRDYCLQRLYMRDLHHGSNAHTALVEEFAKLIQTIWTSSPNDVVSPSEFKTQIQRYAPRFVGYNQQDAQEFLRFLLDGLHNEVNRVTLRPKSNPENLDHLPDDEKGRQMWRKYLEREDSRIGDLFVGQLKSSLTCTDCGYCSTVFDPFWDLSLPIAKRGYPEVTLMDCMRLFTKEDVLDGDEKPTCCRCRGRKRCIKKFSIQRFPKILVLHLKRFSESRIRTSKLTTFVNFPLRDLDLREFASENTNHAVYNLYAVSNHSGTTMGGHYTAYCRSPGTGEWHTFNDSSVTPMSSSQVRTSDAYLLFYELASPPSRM
In short: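 USP2 (dispensed at 5 nM) was pinned with compounds, then DiUb K48 internally quenched fluorescent substrate (dispensed at 100 nM) was added. The buffer was 20 mM Tris pH 8, 2 mM beta-mercaptoethanol and 0.05% CHAPS. Cleavage was read kinetically as rising fluorescence, Ex 525/Em 598.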

[12] = qHTS assay for small molecule agonists of the antioxidant response element (ARE) signaling pathway (AID 651741; active = well fitted activation curve with a large enough effect in the signal ratio; the % refers to the signal ratio; note: potency is the fitted concentration of half-maximal effect); conditions: HepG2 ARE-bla reporter, beta-lactamase FRET ratio, 16 h
In short: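 Compounds in DMSO are pinned onto HepG2 ARE-bla cells (2,000/well) that were preincubated 5 h; plates stay 16 h at 37 C, then beta-lactamase activity is detected with LiveBLAzer B/G substrate by fluorescence.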

[13] = qHTS assay for small molecule activators of the p53 signaling pathway (AID 651743; active = well fitted activation curve with a large enough effect in the signal ratio, not every such curve was filed as active; the % refers to the signal ratio; note: % of control where 0% means no effect); conditions: HCT-116 p53RE-bla, beta-lactamase FRET ratio, 16 h; stronger effect = higher value
In short: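 Cell-based beta-lactamase reporter (p53 response elements, HCT-116 background). After a 5-hour preincubation, cells received compound for 16 hours at 37 C; substrate development ran 2 hours at room temperature.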

[14] = qHTS assay for small molecule activators of the nuclear factor-kappa B (NF-kB) signaling pathway (AID 651749; active = well fitted activation curve with a large enough effect in the signal ratio; the % refers to the signal ratio; note: % of control where 0% means no effect); conditions: NF-kB-bla ME-180 cells, beta-lactamase FRET ratio, 16 h; stronger effect = higher value
In short: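 Screening used 2,000 ME-180 reporter cells per well exposed to pinned compound (23 nL) or DMSO; after 16 hr at 37C, beta-lactamase expression under NF-kB control was assessed through FRET.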

[15] = qHTS assay for environmental chemicals that activate the Aryl hydrocarbon Receptor (AhR) signaling pathway (AID 651777); conditions: 1A2-DRE human hepatoma cells, luciferase, 24 h; stronger effect = higher value; note: % of control where 0% means no effect; nearly all actives have a fitted effect of over 15% in size
In short: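 1A2-DRE human hepatoma reporter line; 1,200 cells/well; cmpd or DMSO 24 h, 37 C/5% CO2; One-Glo 30 min RT; luciferase lum.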

[16] = biological target: Peroxisome proliferator-activated receptor alpha (Homo sapiens) (UniProt Q07869); assay: qHTS assay for small molecule agonists of the peroxisome proliferator-activated receptor alpha (PPARalpha) signaling pathway (AID 651778); conditions: PathHunter PPARalpha complementation, chemiluminescence, 6 h; stronger effect = higher value; note: % of control where 0% means no effect
Peroxisome proliferator-activated receptor alpha (Homo sapiens), sequence (Q07869 whole entry, looked up): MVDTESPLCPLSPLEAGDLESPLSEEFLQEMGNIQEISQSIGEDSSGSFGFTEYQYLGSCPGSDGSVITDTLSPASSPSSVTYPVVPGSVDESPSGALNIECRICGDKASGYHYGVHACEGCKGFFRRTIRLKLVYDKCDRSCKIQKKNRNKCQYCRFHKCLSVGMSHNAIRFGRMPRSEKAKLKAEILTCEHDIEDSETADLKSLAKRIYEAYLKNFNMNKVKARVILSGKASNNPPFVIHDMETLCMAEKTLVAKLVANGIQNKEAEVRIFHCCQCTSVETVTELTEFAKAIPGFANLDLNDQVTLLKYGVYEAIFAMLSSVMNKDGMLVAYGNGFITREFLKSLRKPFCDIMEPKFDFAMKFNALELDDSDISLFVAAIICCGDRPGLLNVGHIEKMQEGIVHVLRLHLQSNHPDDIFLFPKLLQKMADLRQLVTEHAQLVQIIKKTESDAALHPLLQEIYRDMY
In short: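 Cells plated at 2,000/well and held overnight at 37 C, 5% CO2, then compound added by pin tool for 6 hr; after PathHunter detection reagent and 60 min at room temperature, chemiluminescence from enzyme complementation was read.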

## Cc1cc(Nc2cc(N3CCN(C)CC3)nc(C=Cc3ccccc3)n2)n[nH]1
[1]
  outcome: inactive
[2]
  viability (% of control): 9.16%
[3]
  viability, percent of control: 3.87%
[4]
  Potency: inactive
[5]
  Potency: 0.0307 µM (active)
[6]
  outcome: inactive

## Cn1cncc1[C@@](N)(c1ccc(Cl)cc1)c1ccc2c(c1)c(-c1cccc(Cl)c1)cc(=O)n2C
[1]
  outcome: inactive
[2]
  viability (% of control): 1.01%
[3]
  viability, percent of control: 1.3%
[5]
  Potency: inactive
[6]
  outcome: inactive

## CC1(O)CC(c2nc(-c3ccc4ccc(-c5ccccc5)nc4c3)c3c(N)nccn23)C1 (configuration not stated)
[1]
  outcome: inactive
[2]
  viability (% of control): 2.23%
[3]
  viability, percent of control: 43%
[7]
  Potency: 26.4 µM (active)
[4]
  Potency: inactive
[5]
  Potency: 1.73 µM (active)
[6]
  outcome: inactive

## c1cc(-c2cnn3cc(-c4ccc(OCCN5CCCCC5)cc4)cnc23)ccn1
[1]
  outcome: inactive
[2]
  viability (% of control): 2.17%
[3]
  viability, percent of control: 8.17%
[6]
  outcome: inactive

## COc1cc(=C2C=c3ccccc3=N2)[nH]c1=Cc1[nH]c(C)cc1C
[8]
  Potency: inactive
[2]
  viability (% of control): 6.25%
[3]
  viability, percent of control: 26%
[4]
  Potency: inactive
[6]
  outcome: inactive

## Cc1cc(Nc2cc(N3CCN(C)CC3)nc(Sc3ccc(NC(=O)C4CC4)cc3)n2)n[nH]1
[1]
  outcome: inactive
[2]
  viability (% of control): 19.5%
[3]
  viability, percent of control: 27.1%
[4]
  Potency: inactive
[6]
  outcome: inactive

## CCC(=C(c1ccccc1)c1ccc(OCCN(C)C)cc1)c1ccccc1
[8]
  Potency: 21.1 µM (active)
[2]
  viability (% of control): -0.936%
[3]
  viability, percent of control: -1.5%
[4]
  Potency: 33.2 µM (active)
[6]
  outcome: inactive

## CN(C)CCCN=c1c2ccccc2n(C)c2[nH]c(=O)n(C)c(=O)c12
[1]
  outcome: inactive
[2]
  viability (% of control): 1.93%
[3]
  viability, percent of control: 32.9%
[7]
  Potency: 20.9 µM (active)
[4]
  Potency: 26.4 µM (active)
[6]
  outcome: inactive

## CC(=O)OCC(=O)[C@@]1(O)[C@H](C)C[C@H]2[C@@H]3C=C(C)C4=Cc5c(cnn5-c5ccccc5)C[C@]4(C)[C@@H]3[C@@H](O)C[C@@]21C
[1]
  outcome: inactive
[2]
  viability (% of control): 3.02%
[3]
  viability, percent of control: 2.93%
[7]
  Potency: 20.9 µM (active)
[4]
  Potency: inactive
[5]
  Potency: inactive
[6]
  outcome: inactive

## C1=CCOCc2cc(ccc2OCCN2CCCC2)Nc2nccc(n2)-c2cccc(c2)OCC1
[1]
  outcome: inactive
[2]
  viability (% of control): 61.1%
[6]
  outcome: inactive

## Cc1ccc(S(=O)(=O)Nc2cc(Cl)ccc2C(=O)Nc2nc(-c3ccccc3)cs2)cc1
[9]
  outcome: inactive
[10]
  Potency: 5.26 µM (active)
[11]
  Potency: 1.22 µM (active)
[6]
  outcome: inactive

## N#CCNC(=O)c1ccc(-c2ccnc(Nc3ccc(N4CCOCC4)cc3)n2)cc1
[1]
  outcome: inactive
[8]
  Potency: 0.668 µM (active)
[2]
  viability (% of control): 7.51%
[3]
  viability, percent of control: 25.4%
[7]
  Potency: 5.26 µM (active)
[6]
  outcome: inactive

## C=CC(=O)N1CCC[C@@H](n2nc(-c3ccc(Oc4ccccc4)cc3)c3c(N)ncnc32)C1
[6]
  outcome: inactive

## O=C(C=Cc1cccc(S(=O)(=O)Nc2ccccc2)c1)NO
[1]
  outcome: inactive
[2]
  viability (% of control): 1.87%
[3]
  viability, percent of control: 2.01%
[7]
  Potency: 0.935 µM (active)
[4]
  Potency: inactive
[6]
  outcome: inactive

## Cn1cc(-c2[nH]c3cc(NC(=O)[C@H](N)C4CCCCC4)cc4c3c2C=NNC4=O)cn1
[1]
  outcome: inactive
[8]
  Potency: inactive
[2]
  viability (% of control): 2.55%
[3]
  viability, percent of control: 21.5%
[7]
  Potency: 0.166 µM (active)
[6]
  outcome: inactive

## CS(=O)(=O)N1CCN(Cc2cc3nc(-c4cccc5[nH]ncc45)nc(N4CCOCC4)c3s2)CC1
[1]
  outcome: inactive
[6]
  outcome: inactive

## C=CC(=O)Nc1cccc(Oc2nc(Nc3ccc(N4CCN(C)CC4)cc3OC)ncc2Cl)c1
[1]
  outcome: inactive
[8]
  Potency: inactive
[2]
  viability (% of control): 0.697%
[3]
  viability, percent of control: 2.13%
[4]
  Potency: 7.43 µM (active)
[6]
  outcome: inactive

## Cc1cnc(Nc2ccc(F)cc2Cl)nc1-c1c[nH]c(C(=O)N[C@H](CO)c2cccc(Cl)c2)c1
[1]
  outcome: inactive
[2]
  viability (% of control): -0.93%
[3]
  viability, percent of control: 0.107%
[5]
  Potency: inactive
[6]
  outcome: inactive

## Fc1cc(-c2cccc3ncc(-c4cnn(C5CCNCC5)c4)nc23)cc(F)c1CN1CCOCC1
[1]
  outcome: inactive
[2]
  viability (% of control): 1.53%
[3]
  viability, percent of control: 2.06%
[5]
  Potency: 0.308 µM (active)
[6]
  outcome: inactive

## Cc1cn2c(-c3cn[nH]c3)cnc2c(Nc2ccc(C(=O)N3CCNCC3)cc2F)n1
[1]
  outcome: inactive
[2]
  viability (% of control): 35.7%
[3]
  viability, percent of control: 85.6%
[6]
  outcome: inactive

## COc1cc(C(C)C)c2c(c1)S(=O)(=O)N(COc1cc(=O)n3cccc(OCCN4CCCCC4)c3n1)C2=O
[1]
  outcome: inactive
[8]
  Potency: 14.9 µM (active)
[2]
  viability (% of control): 0.892%
[3]
  viability, percent of control: 1.12%
[7]
  Potency: inactive
[6]
  outcome: inactive

## CCN(CC)CCCCNc1ncc2cc(-c3cc(OC)cc(OC)c3)c(NC(=O)NC(C)(C)C)nc2n1
[1]
  outcome: inactive
[2]
  viability (% of control): 3%
[3]
  viability, percent of control: 7.6%
[7]
  Potency: inactive
[4]
  Potency: 26.4 µM (active)
[6]
  outcome: inactive

## Clc1ccc2ncc(-c3cccc(NC4CNC4)n3)n2c1
[1]
  outcome: inactive
[8]
  Potency: 6.68 µM (active)
[2]
  viability (% of control): 1.46%
[3]
  viability, percent of control: 34.2%
[5]
  Potency: 0.274 µM (active)
[6]
  outcome: inactive

## C[C@@H](Oc1cc(-n2cnc3ccc(CN4CCN(C)CC4)cc32)sc1C(N)=O)c1ccccc1C(F)(F)F
[1]
  outcome: inactive
[8]
  Potency: inactive
[2]
  viability (% of control): 2.56%
[3]
  viability, percent of control: 3.16%
[4]
  Potency: 23.5 µM (active)
[6]
  outcome: inactive

## O=C(O)CCCc1c[nH]c2ccccc12
[12]
  Potency: 61.1 µM (active)
[13]
  activation: -6.63% (inactive)
[14]
  activation: -1.42% (inactive)
[15]
  activation: 1.2% (inactive)
[16]
  max response: -0.171% (inactive)

From PubChem BioAssay (NCATS)
